The values that follow come from the supplement of paper PMC12636033.

± gives the standard deviation of the averaged measurements. Whole data set: some 33,000 sequences, median “E-score (rank enrichment, -0.5 to 0.5)” near -0.0068, cut for the highest 2% near 0.24. For the sample, the highest values were picked, then their nearest neighbours and some sequences at random.

This experiment deals with muMax20 (Max(13-93) K31hArg/K57hArg, M65Nle). Kind of experiment: PBM 8-mer E-score (E-score (rank enrichment, -0.5 to 0.5)); higher = stronger preferential binding. The protocol:
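Protein binding microarray (universal PBM chip covering all 10-mers in fixed probe flanks) with chemically synthesized human Max(13-93) bHLH-LZ analogs (not full-length Max) bearing noncanonical residues (hArg, Tha, Aib, Nle at 65) and aromatic Cys staples. Read-out per 8-mer (and its reverse complement): E-score (rank-based enrichment, -0.5 to 0.5) and Z-score of median probe intensity.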
Consider GCCTCTCC, for which the “PBM 8-mer E-score” value is 0.0347 ± 0.12. The result for CGGGGGGA reads -0.222 ± 0.029; that for ACTATTAA, 0.149 ± 0.011; that for GACATGTC, -0.00641 ± 0.13. For the sequence AGTATAAG, the “PBM 8-mer E-score” value was 0.237 ± 0.042. Regarding AAAACGGC, the “PBM 8-mer E-score” value is 0.3 ± 0.099. Turning to ATAATATG, the “PBM 8-mer E-score” value is 0.169 ± 0.035.

Take AGACCCCA: the “PBM 8-mer E-score” value is 0.177 ± 0.046. As to GTGGAAAC, the “PBM 8-mer E-score” value was 0.119 ± 0.033.

GACGTGGA: the “PBM 8-mer E-score” value was 0.04 ± 0.064. As to ACCACTAG, the “PBM 8-mer E-score” value is 0.0698 ± 0.15. AAAAAGAC: the “PBM 8-mer E-score” value was 0.0949 ± 0.026. With CGGTCGGC, the “PBM 8-mer E-score” value was -0.2874 ± 0.0021. For the sequence ACAAGGGT, the “PBM 8-mer E-score” value was 0.0627 ± 0.11. For CCACTGAC, the “PBM 8-mer E-score” value is -0.169 ± 0.032. As for ATGCCTCG, the “PBM 8-mer E-score” value stood at 0.0473 ± 0.0097. To ATATACAC belongs 0.169 ± 0.004. The result for CTCCAAGC reads -0.018 ± 0.00052. Consider TACTACAA, for which the “PBM 8-mer E-score” value amounted to 0.286 ± 0.0027. The result for GAGATGTA reads 0.104 ± 0.017; that for ACGTATCA, 0.243 ± 0.11. Regarding CTTTTGTA, the “PBM 8-mer E-score” value is 0.151 ± 0.01.

For AAACGAGA, the “PBM 8-mer E-score” value was 0.18 ± 0.13. As for CCCAGTAG, the “PBM 8-mer E-score” value was -0.0372 ± 0.037. As to CGCAACAC, the “PBM 8-mer E-score” value was 0.0683 ± 0.035. Turning to GCGGTTGA, the “PBM 8-mer E-score” value was -0.134 ± 0.11. On to ATTACAGC, for which the “PBM 8-mer E-score” value is -0.00666 ± 0.05. As for CGATATTC, the “PBM 8-mer E-score” value was -0.032 ± 0.1. Take ACATTTGG: the “PBM 8-mer E-score” value came to 0.0453 ± 0.092. Regarding GAATACAC, the “PBM 8-mer E-score” value worked out at 0.123 ± 0.014.

As for AGACATAC, the “PBM 8-mer E-score” value is 0.0812 ± 0.086. Regarding AACCTTAT, the “PBM 8-mer E-score” value was found to be 0.0715 ± 0.044.

With AAAAACTA, the “PBM 8-mer E-score” value was found to be 0.095 ± 0.061. To ATCTTGAG belongs 0.251 ± 0.011. AACAAAAT: the “PBM 8-mer E-score” value amounted to 0.275 ± 0.03.

Take ATAATACC: the “PBM 8-mer E-score” value stood at 0.261 ± 0.049. With TCGGCCAA, the “PBM 8-mer E-score” value is -0.181 ± 0.076.

Take AGTAACAT: the “PBM 8-mer E-score” value is 0.289 ± 0.038. Consider GATCCCGA, for which the “PBM 8-mer E-score” value was -0.329 ± 0.0063. In the case of ATTTCCTA, the “PBM 8-mer E-score” value is 0.137 ± 0.029.

TAAAAATA: the “PBM 8-mer E-score” value is 0.131 ± 0.048.

As to GTGTTGTA, the “PBM 8-mer E-score” value came out at 0.164 ± 0.016. Turning to AAACACGA, the “PBM 8-mer E-score” value is 0.194 ± 0.04. Take ATGCATTA: the “PBM 8-mer E-score” value was determined as 0.28 ± 0.079. For GGTCCACA, the “PBM 8-mer E-score” value came out at -0.0698 ± 0.11. Take ACACATGA: the “PBM 8-mer E-score” value is 0.148 ± 0.068.

Take ATTAAAAA: the “PBM 8-mer E-score” value was 0.0946 ± 0.0066.

Consider CGTAACTC, for which the “PBM 8-mer E-score” value was determined as -0.0982 ± 0.11.

For AATGCGTA, the “PBM 8-mer E-score” value is 0.0783 ± 0.035.

Regarding GTAATAAA, the “PBM 8-mer E-score” value worked out at 0.154 ± 0.041. For the sequence AACAGGGA, the “PBM 8-mer E-score” value was 0.0422 ± 0.055. Consider ATATATGC, for which the “PBM 8-mer E-score” value was 0.0936 ± 0.17.

As for AACAATTA, the “PBM 8-mer E-score” value was 0.259 ± 0.0043. Take ATAGCGCG: the “PBM 8-mer E-score” value came to 0.0731 ± 0.084.

For the sequence GATAAGCC, the “PBM 8-mer E-score” value amounted to -0.111 ± 0.075. Turning to AATCAGCT, the “PBM 8-mer E-score” value was determined as 0.298 ± 0.065. With TAAAACTA, the “PBM 8-mer E-score” value is 0.239 ± 0.11. Regarding CACATGGG, the “PBM 8-mer E-score” value is 0.181 ± 0.052.

As for CCTCCGGC, the “PBM 8-mer E-score” value is -0.116 ± 0.096. With CACGCGTA, the “PBM 8-mer E-score” value came to 0.248 ± 0.051. To CCCGTGAG belongs -0.289 ± 0.015. ATGAATTG: the “PBM 8-mer E-score” value was 0.179 ± 0.062. As to ACGTGAAA, the “PBM 8-mer E-score” value is 0.249 ± 0.083.

In the case of TCCACCCA, the “PBM 8-mer E-score” value is 0.00135 ± 0.18. Turning to ATCTGTAC, the “PBM 8-mer E-score” value worked out at 0.157 ± 0.1.

Regarding ATAAACTA, the “PBM 8-mer E-score” value came to 0.276 ± 0.041.

As for AATAAACC, the “PBM 8-mer E-score” value was 0.175 ± 0.022. For the sequence CCCACGGA, the “PBM 8-mer E-score” value is -0.0746 ± 0.039. On to AACGCGGA, for which the “PBM 8-mer E-score” value was -0.13 ± 0.019. In the case of TAACGAGA, the “PBM 8-mer E-score” value stood at 0.263 ± 0.054. As to GAAATACA, the “PBM 8-mer E-score” value worked out at 0.132 ± 0.063. As for AGGCGCGC, the “PBM 8-mer E-score” value is 0.115 ± 0.0093. Regarding CTAATATA, the “PBM 8-mer E-score” value amounted to 0.214 ± 0.0087. For the sequence CCGAAAGG, the “PBM 8-mer E-score” value came out at -0.0656 ± 0.13. As to AAATTGAC, the “PBM 8-mer E-score” value was -0.0252 ± 0.075.

Consider CGGGAGTC, for which the “PBM 8-mer E-score” value came out at -0.0836 ± 0.032.

As to GGATATTA, the “PBM 8-mer E-score” value is 0.125 ± 0.09.

As to GCCTCAGA, the “PBM 8-mer E-score” value amounted to -0.218 ± 0.018.

On to AATTAATG, for which the “PBM 8-mer E-score” value is 0.139 ± 0.05. For TAAGGGAA, the “PBM 8-mer E-score” value is 0.0705 ± 0.073. Turning to CCACCCCA, the “PBM 8-mer E-score” value was determined as 0.261 ± 0.066. Consider ATCATGTA, for which the “PBM 8-mer E-score” value is 0.108 ± 0.027. On to AGGTGTTC, for which the “PBM 8-mer E-score” value was determined as 0.157 ± 0.0061. Take AGATAGAG: the “PBM 8-mer E-score” value was -0.0243 ± 0.056. Turning to ACTTCGGG, the “PBM 8-mer E-score” value was 0.0794 ± 0.099.

Regarding AAAGGCCC, the “PBM 8-mer E-score” value was 0.105 ± 0.034.

On to CACGCGAA, for which the “PBM 8-mer E-score” value was 0.0636 ± 0.033.
